GLP1R ag = activates the human GLP-1 receptor; P43220; HEK293 GLP-1R CRE-luciferase, luminescence, 4-6 h; cells express a hypersensitive GLP-1R form; Potency, µM (doses to about 45.6 µM), for the others: top-dose activation, actives largely listed as activators; hit rate 0.007% among 380,000; AID 624172; also: % of control where 0% means no effect
Target sequence (P43220 whole entry, looked up): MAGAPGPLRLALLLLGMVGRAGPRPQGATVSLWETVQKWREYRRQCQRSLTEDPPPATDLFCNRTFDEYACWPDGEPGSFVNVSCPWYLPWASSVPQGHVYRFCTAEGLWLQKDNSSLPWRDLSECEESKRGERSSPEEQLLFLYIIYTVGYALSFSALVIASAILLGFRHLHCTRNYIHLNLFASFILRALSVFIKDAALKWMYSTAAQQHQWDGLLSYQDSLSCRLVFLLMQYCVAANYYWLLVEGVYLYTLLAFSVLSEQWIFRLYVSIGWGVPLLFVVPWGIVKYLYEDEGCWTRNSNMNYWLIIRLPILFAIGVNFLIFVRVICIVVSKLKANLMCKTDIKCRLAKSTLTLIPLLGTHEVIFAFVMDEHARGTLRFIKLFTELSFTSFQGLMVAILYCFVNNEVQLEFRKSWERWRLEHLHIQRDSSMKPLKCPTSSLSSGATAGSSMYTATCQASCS
HEK293 tox = cytotoxicity in counter-screen for GLP-1R inverse agonists; HEK293 cAMP-luciferase reporter cells, luminescence, 24 h; Potency, µM (highest dose often 38.3 µM), for the others: at the highest dose activity change, negative = inhibition, actives largely listed as inhibitors; hit rate 0.13% among 410,000;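 also: loss of luciferase light is scored as toxicity; % is scaled to controls: 0 for no effect and ±100 for the full control effect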
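Quantitative HTS format, 1536 wells, 200 cells/uL seeded. Compounds: 23 nL, 24 h, 37 °C. Detection: luciferase reagent, luminescence at 12 min RT; decreased signal taken as cytotoxic.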
BRCA1 expr act = increases BRCA1 expression. MCF7-BRCA1-FFLuc reporter, luminescence, 48 h; response scale: scaled: vehicle 0%, 10 µM genistein 100%. Potency, µM (titrated, usually from 46.1 µM), for the others: at the top dose activation, hits mostly activators. hit rate 1.1% among 380,000; also: nearly all actives have a fitted effect of over 80% in size
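Luminescence from a BRCA1-driven firefly luciferase in MCF7 cells was read after 48 h compound exposure at 37 C. Data normalized against DMSO and a 10microM genistein activation control, then curve-fitted across the titration.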
GLP1R inv ag = acts as inverse agonist at human GLP-1 receptor; AID 624417; HEK293 GLP-1R CRE-luciferase, luminescence, 24 h; GLP-1R form is constitutively active; hit rate 1.6% among 410,000; P43220; Potency, µM (series often up to 38.3 µM), without a hit: top-dose activity change, negative = inhibition, actives largely listed as inhibitors; also: % is scaled to controls: 0 for no effect and ±100 for the full control effect; nearly all actives have a fitted effect of over 55% in size
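Assay principle: reduced luminescence from a cAMP-responsive reporter in HEK293 cells co-expressing a constitutively active GLP-1R. Conditions: 24 hr compound incubation, 37 deg C, 5% CO2.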
Mito fusion act = mitochondrial division inhibition or fusion activation; S. cerevisiae fusion-defective mutant growth rescue, CellTiterGlo 48 h; Potency, µM (series often up to 46.1 µM), without a hit: at the top dose growth rescue (activation), actives largely listed as activators; hit rate 0.23% among 320,000; also: % of control where 0% means no effect; nearly all actives have a fitted effect of over 45% in size
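Yeast fusion mutant, YPEG (non-fermentable carbon), compound, 48 h at 37C non-permissive; CellTiterGlo added, 10 min RT, luminescence read. Rescued growth = division inhibition.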
The depositor's hits bear a star; ? = inconclusive; · = no result given. Shown are actives, neighbours in structure and some others; about 2.8% of the full set was active somewhere. Calls follow the shape of the dose curve; as a rule, active = well fitted curve in the direction sought with a large enough effect; inconclusive = small, poorly fitted or top-dose-only effect, or another doubt; inactive = no such curve, though single readings can be large; an effect the other way counts as inactive or inconclusive. Potency is read from the fitted curve at half-maximal effect.

SMILES	GLP1R ag	HEK293 tox	BRCA1 expr act	GLP1R inv ag	Mito fusion act
Cc1ccccc1NC(=O)CN(C)S(=O)(=O)c1ccc2c(c1)n(C)c(=O)c(=O)n2C	3%	-10%	-1%	?	0%
COCC(=O)N1CCC(n2nnc3cc(F)ccc32)CC1	-8%	-3%	-10%	0%	-1%
CCN1CC(CN(C)Cc2cn(-c3cccc(C)c3)nc2-c2cccc(F)c2)CC1=O (centres undefined)	?	-19%	-15%	10µM*	8%
O=C(CCCNC(=O)c1ccc(Cl)cc1)Nc1cccc(S(=O)(=O)N2CCCCC2)c1	7%	3%	-20%	?	-5%
CSC(=N/N=C(\N)c1cnccn1)SC	-9%	1%	2%	9%	-1%
COc1ccc(-c2cc3ccccc3n2CC(O)CN2CCN(CCO)CC2)cc1 (centres undefined)	-1%	1%	10%	10µM*	-4%
CN1CCN(C(CNC(=O)Nc2ccc(Cl)cc2)c2ccc(F)cc2)CC1 (centres undefined)	11%	-16%	53%	?	-15%
COc1cnc(-c2ccccc2)nc1Oc1cccc(C)c1C	5%	17%	-30%	11µM*	0%
CCOC(=O)N/N=C\C=C\c1ccc2c(c1)OCO2	5%	-9%	4.5µM*	24%	1%
CC(=O)c1ccccc1NC(=O)COC(=O)c1ccc2c(c1)nc(C)n2-c1ccccc1	·	·	·	·	2%
Cc1ccc(NC(=O)CCC(=O)c2cccs2)cc1F	16%	10%	13µM*	0%	12%
CCN(Cc1nc2ccccc2c(=O)[nH]1)C(=O)COc1ccccc1Cc1ccccc1	17%	-25%	-44%	13µM*	21%
Cc1ccc2nc(SCC(=O)Nc3cc(C(F)(F)F)ccc3N3CCOCC3)[nH]c2c1	17%	?	-85%	1.3µM*	-2%
Cc1cc(Cl)ccc1NC(=O)CN1C(=O)CSc2ccc(S(=O)(=O)N3CCOCC3)cc21	5%	-21%	-11%	11µM*	-9%
CCNC(=S)Nc1ccc2c(c1)oc1ccccc12	5%	-4%	4.5µM*	?	·
CCc1nnc(NC(=O)/C=C/c2ccco2)s1	3%	-2%	4µM*	31%	1%
O=C(CCCSc1nc2ccccc2[nH]1)NC(c1ccccc1)c1ccccc1	0%	-19%	-36%	8.9µM*	-6%
O=C(CSc1ncccn1)N1CCCc2ccccc21	4%	22%	43%	28%	3%
Cc1ccc(NC(=O)C2Cc3ccccc3C(=O)O2)cc1 (centres undefined)	5%	0%	4µM*	-21%	-2%
O=C(NCCCCCCNC(=O)c1cncc(O)c1)c1cncc(O)c1	1%	11%	-6%	17%	7.9µM*
O=C(NCC(c1cccs1)N1CCc2ccccc21)c1ccccc1 (centres undefined)	-2%	?	-54%	7.1µM*	?
COc1ccc2oc(=O)c(-c3csc(Nc4ccc(O)cc4)n3)cc2c1	-35%	15%	-67%	?	16µM*
CSc1nc2ccc(Cl)cc2[nH]1	5%	9%	2%	67%	25%
O=[N+]([O-])c1ccc(/C=N/Nc2ncccc2[N+](=O)[O-])s1	0%	1.1µM*	0%	?	·
Cc1cccc2cc(CN(CCCO)C(=O)Nc3ccc(Cl)cc3)c(=O)[nH]c12	-3%	-16%	1%	?	0%
SMILES	GLP1R ag	HEK293 tox	BRCA1 expr act	GLP1R inv ag	Mito fusion act
Cn1c(-c2cccc(F)c2)nc2c1c(=O)[nH]c(=O)n2Cc1ccccc1	17%	-11%	3%	14%	6%
Cc1ccc(C(=O)Nc2ccc(N3CCN(C)CC3)cc2)cc1	9%	-3%	1.3µM*	?	1%
O=C(O)c1nn(Cc2nc3ccccc3o2)c(=O)c2ccccc12	8%	0%	0%	-9%	-5%
COc1cccc(-c2nc(-c3ccccn3)no2)c1OC	0%	0%	4.5µM*	55%	1%
Cn1c(CCC(=O)OCC(=O)Nc2ccc(Oc3ccccc3)cc2)nc(=O)c2ccccc21	1%	-9%	32%	16%	-3%
O=C(c1ccc2c(c1)OCO2)N1CCC2(CC1)Oc1ccc(F)cc1C(=O)C21CC(c2ccc(Cl)cc2)=NO1 (centres undefined)	-7%	-12%	0%	-10%	-25%
CCOc1cccc(Oc2ncccc2C(=O)/C(C#N)=C/N(C)C)c1	-1%	-2%	-5%	11%	1%

Screening results (PubChem BioAssay)
